Sampled rows, rich in hits. Any-hit rate of the full collection: about 6.9%.
VDR inh = vitamin D3 receptor (human) inhibition; VDR-SRC2-3 peptide fluorescence polarization, 2 h; Potency, µM, inactives show max response, negative = inhibition, actives largely listed as inhibitors; hit rate 0.93% among 400,000; further: on the % scale 0 is the no-effect control and ±100 the full control effect
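Fluorescence polarization assay of small-molecule disruption of VDR binding to coregulator peptide SRC2-3. Compounds and controls pin-transferred, then read after 2 h incubation at ambient room temperature.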
BAZ2B inh = inhibitors of human BAZ2B bromodomain. Q9UIF8. AlphaScreen BAZ2B-H3K14Ac peptide displacement. Potency, µM (highest dose often 114 µM), for inactives: at the top dose activity change, negative = inhibition, actives largely listed as inhibitors. hit rate 4.4% among 360,000; further: on the % scale 0 is the no-effect control and ±100 the full control effect; nearly all actives have a fitted effect of over 60% in size
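AlphaScreen displacement of biotin-H3(5-23)K14Ac peptide (50 nM final) from BAZ2B (50 nM final) in PBS pH 7.4, 0.01% Tween-20; complex preformed 30 min RT, then compounds (top 110 uM) 30 min RT, beads 20 min dark.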
JMJD2A Tudor inh = blocks the human JMJD2A Tudor domain; O75164; AlphaScreen JMJD2A-Tudor / H3K4me3 peptide binding; Potency, µM (top dose mostly 114 µM), for inactives: top-dose activity change, negative = inhibition, hits mostly inhibitors; hit rate 4.4% among 390,000; AID 504339; further: on the % scale 0 is the no-effect control and ±100 the full control effect; nearly all actives have a fitted effect of over 50% in size
L3MBTL1 block = blocks human L3MBTL1 | Potency, µM (highest dose often 57.1 µM), without a hit: top-dose activity, negative = inhibition, most hits filed as inhibitors | AID 485360 | Q9Y468 | hit rate 0.66% among 230,000 | AlphaScreen L3MBTL1–H3K9me1 peptide binding; further: on the % scale 0 is the no-effect control and ±100 the full control effect; nearly all actives have a fitted effect of over 60% in size
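Read-out is AlphaScreen signal from streptavidin donor and nickel chelate acceptor beads (10 ug/mL final each) bridging L3MBTL1 (50 nM) and biotinylated K9-monomethylated H3(1-15) peptide (75 nM), after 30 min compound exposure at room temperature.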
HP1b chromo inh = inhibitors of HP1-beta chromodomain binding to methylated histone tails | hit rate 0.56% among 390,000 | AID 540317 | Potency, µM (top dose mostly 114 µM), without a hit: top-dose activity change, negative = inhibition, most hits filed as inhibitors | P83916 | AlphaScreen HP1-beta / biotin-H3K9me3 peptide binding; further: nearly all actives have a fitted effect of over 70% in size
Target sequence (P83916 whole entry, looked up): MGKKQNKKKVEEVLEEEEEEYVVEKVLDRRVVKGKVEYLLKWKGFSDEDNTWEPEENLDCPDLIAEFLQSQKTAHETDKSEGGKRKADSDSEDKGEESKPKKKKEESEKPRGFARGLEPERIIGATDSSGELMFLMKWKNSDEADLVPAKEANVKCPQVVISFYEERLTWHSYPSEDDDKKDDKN
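AlphaScreen: HP1-beta (50 nM) preformed 30 min with biotin-H3(1-18)K9me3 peptide (50 nM) in PBS pH 7.4, 0.01% Tween-20. Compound added for 30 min at RT, then streptavidin donor/nickel chelate acceptor beads (10 ug/mL) for 30 min.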
PLK1 PBD inh = PLK1 (human) polo-box domain binding inhibition; Plk1 PBD binding of FITC phosphopeptide, fluorescence polarization; Potency, µM, for inactives: max response, negative = inhibition, usual class: inhibitors; hit rate 2.8% among 360,000; further: series mostly up to about 57 µM; on the % scale 0 is the no-effect control and ±100 the full control effect; nearly all actives have a fitted effect of over 65% in size
Target sequence (P53350 whole entry, looked up, the tested form may be a part): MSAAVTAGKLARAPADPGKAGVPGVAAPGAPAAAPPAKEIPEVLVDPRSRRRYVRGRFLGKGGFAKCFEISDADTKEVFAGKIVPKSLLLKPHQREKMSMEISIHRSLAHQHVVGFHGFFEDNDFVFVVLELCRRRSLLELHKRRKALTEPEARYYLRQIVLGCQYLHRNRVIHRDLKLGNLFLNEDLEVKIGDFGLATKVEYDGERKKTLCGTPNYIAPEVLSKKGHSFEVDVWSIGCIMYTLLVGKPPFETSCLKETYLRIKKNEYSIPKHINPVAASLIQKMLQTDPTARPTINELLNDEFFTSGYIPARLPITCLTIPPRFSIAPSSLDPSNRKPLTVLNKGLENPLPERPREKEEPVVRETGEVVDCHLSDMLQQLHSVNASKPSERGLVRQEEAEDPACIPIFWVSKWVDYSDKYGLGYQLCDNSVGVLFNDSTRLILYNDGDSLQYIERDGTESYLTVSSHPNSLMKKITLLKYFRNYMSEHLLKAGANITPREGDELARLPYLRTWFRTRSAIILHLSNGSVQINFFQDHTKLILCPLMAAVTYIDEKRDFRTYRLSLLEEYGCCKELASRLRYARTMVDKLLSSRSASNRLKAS
* marks the source's active call; other numbers are inactive results; ? = inconclusive; . = not tested or not shown; [ ] = dose if it differs, or a comment. The call rests on the fitted dose curve; in most records, active means well fitted curve in the direction sought with a large enough effect; inconclusive means small, poorly fitted or top-dose-only effect, or another doubt; inactive means no such curve, though single readings can be large; an effect the other way counts as inactive or inconclusive. Potency means the concentration at half of the fitted maximal effect.

SMILES	VDR inh	BAZ2B inh	JMJD2A Tudor inh	L3MBTL1 block	HP1b chromo inh	PLK1 PBD inh
Oc1ccccc1-c1nnc(COc2ccc(Cl)cc2Cl)o1	79.4µM*	4.4%	39.8µM*	-3.2%	7.5%	26.7µM*
O=C(c1ccccc1)N1CCN(CC(O)COc2cccc3ccccc23)CC1 (stereo not drawn)	-6.8%	0.5%	-13.6%	7.3%[2.29 µM]	36.5%	-1.5%
COc1ccc(CC2(C)OC(c3ccc(C)c([N+](=O)[O-])c3)=NN2C(C)=O)cc1 (stereo not drawn)	-10.5%	-37.1%	79.4µM*	-25.5%	70.8µM*	?
Cn1c(-c2ccc(Br)o2)nc2ccccc21	3.7%	-34.2%	-14.9%	-2.9%	19.7%	-10.1%
COc1ccc2oc(=O)c(/C(N)=N/NC(=O)c3ccncc3)cc2c1	-22.5%	-15.8%	?	.	16.7%[57 µM]	23.8µM*
CC(C)(C)C(=O)c1c(N)[nH]c(C(=O)c2ccccc2)c1-c1ccccc1Br	.	.	.	.	.	-14.7%
O=C(NCc1ccccc1)c1ccccc1NC(=O)C1CCCCC1	-15.6%	-0.4%	-5.1%	.	35.8%	-3.4%
CCn1c2ccccc2c2nnc(NN)nc21	1.8%	?	50.1µM*	-5.1%	0.6%	-10.5%
NC(=O)c1c(NC(=O)CS(=O)(=O)c2ccc(Cl)cc2)sc2c1CCCCC2	5.7%	-14.1%	-19.5%	.	-24.4%	.
S=C1NC2(CCCCC2)NN1c1ccccc1	-5.0%	79.4µM*	-24.8%	7.7%	54.1%	-2.4%
CN1CCN(c2ccc(Cl)cc2NS(=O)(=O)c2ccccc2Cl)CC1	-2.7%	-7.0%	-9.3%	-4.7%	27.9%	26.7µM*
COc1cc(C2NC(=O)c3c(sc4c3CCN(C)C4)N2)cc(Br)c1OC(=O)c1ccc(C)cc1 (stereo not drawn)	-9.6%	?	-32.7%	.	2.8%	.
O=C(Nc1ccccc1N1CCN(C(=O)c2ccccc2)CC1)c1cc(Br)ccc1Cl	-8.4%	-7.6%	?	-0.4%	23.5%	-4.4%
Cc1ccc(Cl)cc1NC(=S)Nn1cnnc1	79.4µM*	?	-16.2%	.	-7.2%	10.6µM*
CCc1ccc(S(=O)(=O)c2nnn3c2nc(Nc2cccc(C)c2C)c2sccc23)cc1	2.4%	-9.2%	-10.6%	.	32.1%	.
CCc1ccc(NC(=O)/C(C#N)=C\c2ccc(OC)c(C(=O)O)c2)cc1	-18.7%	-11.0%	-10.7%	0.5%	-1.0%	-29.8%
CC(C)(C)n1cnc2cc(NCc3ccccc3Cl)ccc21	-10.8%	31.6µM*	39.8µM*	.	?	.
COc1ccc(C(=O)NC(=S)SCC(=O)O)cc1	2.8%	-6.8%	-6.3%	9.2%	18.3%	18.9µM*
Cc1nc2cc(N=NC3=C(O)CCCC3=O)ccc2s1	-15.4%	56.2µM*	?	-26.4%	-17.1%	-5.0%
c1ccc(-c2nc3nonc3nc2-c2ccccc2)cc1	-5.0%	28.2µM*	39.8µM*	?	?	-1.4%
COc1ccc(N2CCN(C(=O)c3cc4c(-c5ccccc5F)nn(C)c4s3)CC2)cc1	-8.1%	.	11.2µM*	.	?	.
O=C(Nc1ccc(Nc2ccccc2)cc1)c1c(F)c(F)c(F)c(F)c1F	11.2%	-11.2%	-25.2%	-8.9%	2.5%	-7.5%
O=C(N/N=C/c1c(O)ccc2ccccc12)c1ccc(CO)nc1	-6.5%	3.16µM*	56.2µM*	3.55µM*	42.0%	37.8%
Cc1ccnc(NS(=O)(=O)c2ccc(NC(=O)C(C)(C)C)cc2)n1	-19.6%	-12.6%	-8.9%	.	35.2%	1.1%
COc1ccccc1NS(=O)(=O)c1ccc(C(N)=O)cc1	-5.0%	-6.5%	-6.8%[11.4 µM]	0.8%	1.5%	23.8µM*
SMILES	VDR inh	BAZ2B inh	JMJD2A Tudor inh	L3MBTL1 block	HP1b chromo inh	PLK1 PBD inh
C#CCOCCOCCOCCNc1nc(N2CCN(C(=O)[C@H]([C@@H](C)CC)n3cc([C@@H](N)CC(C)C)nn3)CC2)nc(N2CCN(C(=O)[C@H](Cc3ccc(O)cc3)n3cc([C@@H](N)CC(C)C)nn3)CC2)n1	1.1%	50.1µM*	?	-17.9%	17.5%	1.1%
COc1ccc(S(=O)(=O)N(C)CC(=O)NC2CCCCC2)cc1Cl	6.6%	9.8%	-9.9%	.	25.8%	0.9%
O=S(=O)(Nc1nc2ccccc2nc1Nc1ccccc1Br)c1ccccc1	-9.3%	2.3%	-6.9%	.	42.6%	.
O=C(NC[C@@H]1CCCO1)c1cccc2c1C(=O)c1ccc(Cl)cc1S2(=O)=O	12.5%	5.7%	-27.3%	8.6%	21.3%	-3.4%
CCOc1cccc(CC(=O)N2CCc3c([nH]c4ccccc34)C2c2ccc(C)cc2)c1OCC (stereo not drawn)	8.2%	-30.8%	?	.	-0.6%[57 µM]	.
COc1ccc(NC(=O)N2CCCC3(CCN(C(=O)c4cnccn4)CC3)C2)cc1	-0.5%	.	.	.	.	.
Cc1ccccc1OCC(=O)Nc1ccc2c(c1)OCO2	18.2%	-5.0%	-19.3%	-5.3%	43.3%	-17.6%
O=C1C(Cl)=C(N2CCN(c3ccccc3[N+](=O)[O-])CC2)C(=O)c2ccccc21	39.8µM*	2.51µM*	5.01µM*	?	8.91µM*	?
CCC(Sc1nnc2c3ccccc3n(CC)c2n1)C(=O)Nc1ccc(NC(C)=O)cc1 (stereo not drawn)	3.8%	-8.7%	-13.4%	.	8.5%	.
CC(C)N1C(=O)CC2(CC[N+](C)(CCOC(=O)C(c3ccccc3)c3ccccc3)CC2)C1=O (stereo not drawn)	-11.6%	44.7µM*	-7.4%	10.7%	25.5%	-0.2%
CCc1ccc(C(=O)c2cn(CC(=O)NCc3ccc(C)cc3)c3nc(C)ccc3c2=O)cc1	1.6%	-2.4%	-18.5%	.	44.9%	.
CCN1CC2=C(OC(N)=C(C#N)C2c2ccccc2)/C(=C\c2ccccc2)C1 (stereo not drawn)	10.2%	?	-32.8%	-5.8%	-22.6%	-4.3%
O=C(CNCc1ccccc1Cl)Nc1ccccc1N1CCCCC1	-2.4%	22.4µM*	22.4µM*	16.8%	?	-3.3%
COc1ccccc1-n1cnc2c(c1=O)c1nc3ccccc3nc1n2-c1ccc(C)c(C)c1	1.5%	56.2µM*	-30.3%	-1.6%	38.8%	-11.6%
Cc1cc(OC(C)C(=O)NCCCN2CCOCC2)c2c(C)cc(=O)oc2c1 (stereo not drawn)	?	-0.4%	-5.8%	.	79.4µM*	-1.0%
COc1ccc(CNC(=O)C2CCN(S(=O)(=O)Cc3ccccc3)CC2)cc1	17.2%	?	-12.3%	.	47.3%	.
CCc1ccc(-c2nc(CN3CCCC(C(=O)N4CCN(c5cc(Cl)ccc5C)CC4)C3)c(C)o2)cc1 (stereo not drawn)	-12.1%	10µM*	?	.	-20.0%	.
Cc1csc2nc(-c3ccc(NS(=O)(=O)c4cc(F)ccc4F)cc3)cn12	-3.6%	?	?	.	-0.5%[57 µM]	.
Cc1cccc(C)c1-n1c(C)cc(/C=N/NC(=O)CSc2ncccn2)c1C	0.7%	44.7µM*	50.1µM*	-2.0%	?	-6.7%
Cc1ccc(S(=O)(=O)N2C[C@@H]3[C@H]4CC[C@H](C4)[C@@H]3[C@@H](C)C2CC(=O)c2ccccc2)cc1 (stereo partly drawn)	?	.	-11.5%	-9.2%	25.1%	-9.0%
CCOC(=O)N/N=C/c1ccc(N(CC)CC)cc1O	12.4%	?	-35.9%	-11.7%	-20.4%	1.8%
Nn1c(SCc2cn3cc(Cl)ccc3n2)nnc1-c1ccncc1	?	-22.4%	-12.8%	2.7%	1.0%	10.6µM*
O=C(Nc1ccc2nc(SCC(=O)N3CCOCC3)sc2c1)c1ccccc1Cl	15.4%	-14.5%	-9.6%	.	29.9%	.
O=[N+]([O-])c1ccc2c(c1)ncn2-c1ccccc1	4.8%	0.7%	-8.9%	1.3%	14.8%	-4.0%
CC(C)(C)c1ccc(OCCNC(=O)c2ncn[nH]2)cc1	-0.9%	11.2µM*	4.6%	.	34.2%	1.7%
CCOc1ccccc1NC(=O)c1c(NCc2ccc(C)o2)sc2c1CCC(C)C2 (stereo not drawn)	-1.1%	2.1%	-7.1%	.	37.0%	.

Assay outcomes deposited in PubChem by National Center for Advancing Translational Sciences (NCATS).
